Measured values as given in ChEMBL document CHEMBL2218924, “A broad activity screen in support of a chemogenomic map for kinase signalling research and drug discovery” (Biochem J, 2013).

The compounds below were run against Serine/threonine-protein kinase 24 (Homo sapiens) (UniProt Q9Y6E0). Conditions: at 10 µM.
Serine/threonine-protein kinase 24 (Homo sapiens), sequence (Q9Y6E0 whole entry, looked up): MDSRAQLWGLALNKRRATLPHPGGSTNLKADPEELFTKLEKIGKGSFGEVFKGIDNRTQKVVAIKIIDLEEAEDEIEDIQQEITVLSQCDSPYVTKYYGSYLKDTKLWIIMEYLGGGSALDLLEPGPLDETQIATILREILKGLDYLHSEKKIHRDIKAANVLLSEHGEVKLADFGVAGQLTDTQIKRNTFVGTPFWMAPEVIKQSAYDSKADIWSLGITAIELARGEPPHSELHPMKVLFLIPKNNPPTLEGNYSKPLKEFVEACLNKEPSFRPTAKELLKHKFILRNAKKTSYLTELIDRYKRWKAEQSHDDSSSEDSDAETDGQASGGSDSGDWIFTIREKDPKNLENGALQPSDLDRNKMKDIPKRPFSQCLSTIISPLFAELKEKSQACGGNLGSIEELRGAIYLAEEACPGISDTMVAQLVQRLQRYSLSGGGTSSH

Compound | residual activity [%]
CO[C@H]1C[C@@H]2CC[C@@H](C)[C@@](O)(O2)C(=O)C(=O)N2CCCC[C@H]2C(=O)O[C@H]([C@H](C)C[C@@H]2CC[C@@H](O)[C@H](OC)C2)CC(=O)[C@H](C)/C=C(\C)[C@@H](O)[C@@H](OC)C(=O)[C@H](C)C[C@H](C)/C=C/C=C/C=C/1C | 76
Nc1nc(Nc2ccc(S(N)(=O)=O)cc2)nn1C(=S)Nc1c(F)cccc1F | 1
O=C1NC(=O)/C(=C\c2ccc3nccnc3c2)S1 | 55
COc1ccc(CNc2nc(N(CCO)CCO)nc3c2ncn3C(C)C)cc1 | 60
COc1ccc(C(=O)Nc2sc3c(c2C(N)=O)CCCC3)cc1OC | 65
O=C(Nc1cccc(Nc2cc(Nc3cccc(C(F)(F)F)c3)ncn2)c1)C1CC1 | 42
Oc1ccc(Nc2nc(-c3ccc(Cl)cc3)cs2)cc1 | 102
COc1ccc(OC)c2c(=S)c3ccccc3[nH]c12 | 85
O=C1Nc2cc(Br)ccc2/C1=C1/Nc2ccccc2/C1=N\O | 70
Nc1cccc(-c2cc3c(Oc4cccc(O)c4)ncnc3[nH]2)c1 | 23
Oc1n[nH]c2nnc(-c3c(-c4ccccc4)nn4ccccc34)cc12 | 71
COc1cccc(-c2cc(=O)c3ccccc3o2)c1N | 89
Cc1nc2cc3nc(-c4cccs4)cnc3cc2n1C | 96
O=Nc1c(-c2c(O)[nH]c3ccccc23)[nH]c2ccccc12 | 10
O=C1c2ccccc2-[n+]2ccc3c([nH]c4ccccc43)c21 | 70
CNc1cc2c(Nc3cccc(Br)c3)ncnc2cn1 | 86
O=c1cc(-c2cccc3c2Sc2ccccc2S3)oc(N2CCOCC2)c1 | 81
C[C@@H](N)[C@H]1CC[C@H](C(=O)Nc2ccncc2)CC1 | 92

Compound | residual activity [%]
Cc1nc(-c2ccccc2)c(-c2ccncc2)o1 | 100
CCC(=O)Nc1ccc2ncnc(Nc3cccc(Br)c3)c2c1 | 69
Cn1cnc2cc3c(Nc4cccc(Br)c4)ncnc3cc21 | 80
CC(C)n1cnc2/c(=N/c3cccc(Cl)c3)nc(NCCO)[nH]c21 | 29
Oc1c2ccccc2c2c3c(cccc13)N=N2 | 21
COc1cc2ncnc(Nc3ccc(O)c(Br)c3)c2cc1OC | 43
N#C/C(=C(\N)Sc1ccc(N)cc1)c1ccccc1C(F)(F)F | 62
CCOc1cc2ncnc(Nc3cccc(Br)c3)c2cc1OCC | 47
O=C1NC(=O)c2c1c1c3ccccc3[nH]c1c1[nH]c3cc(Br)ccc3c21 | 80
CC#CC(=O)Nc1cc2c(Nc3ccc(F)c(Cl)c3)ncnc2cn1 | 75
NC(=O)c1ccc2[nH]c(-c3ccc(Oc4ccc(Cl)cc4)cc3)nc2c1 | 82
O=C(Nc1cccc(Nc2nccc(Nc3cccc(C(F)(F)F)c3)n2)c1)C1CC1 | 65
O=c1c2ccccc2[nH]c(=S)n1CCN1CCC(=C(c2ccc(F)cc2)c2ccc(F)cc2)CC1 | 69
Ic1cccc(CSc2nnc(-c3ccncc3)o2)c1 | 43
O=C1NC(=O)/C(=C/c2ccc3c(c2)OC(F)(F)O3)S1 | 70
Cc1ccc(NC2=CC(=O)c3sc(C)nc3C2=O)cc1 | 83
CC(=O)O/N=C1\C(=C2\C(=O)Nc3cc(Br)ccc32)Nc2ccccc21 | 74
